# Results: publication PMC7862700, “An all-to-all approach to the identification of sequence-specific readers for epigenetic DNA modifications on cytosine”
# Columns and labels:
# Experiment in all cases: DAPPL (digital affinity profiling via proximity ligation, sequencing); 10 mM Tris-HCl pH 7.5, 50 mM NaCl, 1 mM DTT, 4% glycerol, room temperature, 30 min; GST-TFs on glutathione beads, 16-mer random dsDNA library, 0.1% formaldehyde crosslink after washing; high values mean tight binding
# Details in all cases: protein: recombinant; tags: N-terminal GST; dsDNA, one strand shown
# FLI1 = target: T1, FLI1 (Homo sapiens, UniProt Q01543 1-452)
# T1 sequence: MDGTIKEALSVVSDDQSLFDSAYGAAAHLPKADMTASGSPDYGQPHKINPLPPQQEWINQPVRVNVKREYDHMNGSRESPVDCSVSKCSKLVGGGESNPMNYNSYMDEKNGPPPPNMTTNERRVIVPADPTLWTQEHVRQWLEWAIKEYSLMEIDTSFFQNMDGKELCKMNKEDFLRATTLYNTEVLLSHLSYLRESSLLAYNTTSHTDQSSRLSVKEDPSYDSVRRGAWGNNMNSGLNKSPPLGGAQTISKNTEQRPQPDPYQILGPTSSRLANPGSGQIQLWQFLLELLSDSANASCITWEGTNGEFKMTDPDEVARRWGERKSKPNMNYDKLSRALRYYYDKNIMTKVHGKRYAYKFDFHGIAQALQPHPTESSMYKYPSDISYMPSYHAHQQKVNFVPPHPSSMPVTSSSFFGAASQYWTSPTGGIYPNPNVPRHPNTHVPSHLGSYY
# Summary of the method: (§1)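 Yeast served to express human transcription factors as GST fusions, which were then captured on glutathione beads and labelled with DNA barcodes. Pooled with a tag-only sample, they were incubated with 200 nmole of a 16-mer random double-stranded DNA library for 30 min at room temperature in Tris/NaCl/DTT/glycerol buffer, washed, crosslinked with 0.1% formaldehyde, ligated by proximity, amplified by PCR and sequenced. Dividing each hexamer's read frequency for a factor by its frequency for the tag-only sample gives the binding signal.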
# ELK1 = target: T2, ELK1 (Homo sapiens, UniProt P19419 1-428)
# T2 sequence: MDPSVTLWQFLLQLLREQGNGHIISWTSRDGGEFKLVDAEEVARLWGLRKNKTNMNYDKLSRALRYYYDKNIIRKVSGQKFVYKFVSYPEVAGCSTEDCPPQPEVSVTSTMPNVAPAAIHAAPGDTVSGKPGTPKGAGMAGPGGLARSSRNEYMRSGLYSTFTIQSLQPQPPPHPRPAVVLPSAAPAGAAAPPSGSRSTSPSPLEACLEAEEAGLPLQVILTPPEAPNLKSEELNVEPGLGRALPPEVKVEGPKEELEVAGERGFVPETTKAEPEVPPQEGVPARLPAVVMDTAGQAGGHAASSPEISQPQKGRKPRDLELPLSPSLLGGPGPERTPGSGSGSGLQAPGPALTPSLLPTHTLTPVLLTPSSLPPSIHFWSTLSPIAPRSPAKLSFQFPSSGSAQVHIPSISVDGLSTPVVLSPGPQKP
# Summary of the method: as §1
# GABPA = target: T3, GABPA (Homo sapiens, UniProt Q06546 1-454)
# T3 sequence: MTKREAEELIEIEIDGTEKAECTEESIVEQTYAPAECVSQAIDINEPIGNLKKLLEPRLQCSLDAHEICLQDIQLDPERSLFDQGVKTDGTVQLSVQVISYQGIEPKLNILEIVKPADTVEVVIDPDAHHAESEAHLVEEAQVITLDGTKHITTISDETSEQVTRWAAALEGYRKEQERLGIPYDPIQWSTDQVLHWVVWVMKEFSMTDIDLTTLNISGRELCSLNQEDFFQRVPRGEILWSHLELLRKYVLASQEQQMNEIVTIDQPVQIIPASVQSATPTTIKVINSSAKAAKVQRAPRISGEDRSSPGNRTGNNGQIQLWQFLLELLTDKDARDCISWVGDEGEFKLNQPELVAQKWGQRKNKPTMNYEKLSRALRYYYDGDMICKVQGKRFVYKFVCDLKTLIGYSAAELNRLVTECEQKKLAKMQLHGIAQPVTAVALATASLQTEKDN
# Summary of the method: as §1
# ERG = target: T4, ERG (Homo sapiens, UniProt P11308 1-479)
# T4 sequence: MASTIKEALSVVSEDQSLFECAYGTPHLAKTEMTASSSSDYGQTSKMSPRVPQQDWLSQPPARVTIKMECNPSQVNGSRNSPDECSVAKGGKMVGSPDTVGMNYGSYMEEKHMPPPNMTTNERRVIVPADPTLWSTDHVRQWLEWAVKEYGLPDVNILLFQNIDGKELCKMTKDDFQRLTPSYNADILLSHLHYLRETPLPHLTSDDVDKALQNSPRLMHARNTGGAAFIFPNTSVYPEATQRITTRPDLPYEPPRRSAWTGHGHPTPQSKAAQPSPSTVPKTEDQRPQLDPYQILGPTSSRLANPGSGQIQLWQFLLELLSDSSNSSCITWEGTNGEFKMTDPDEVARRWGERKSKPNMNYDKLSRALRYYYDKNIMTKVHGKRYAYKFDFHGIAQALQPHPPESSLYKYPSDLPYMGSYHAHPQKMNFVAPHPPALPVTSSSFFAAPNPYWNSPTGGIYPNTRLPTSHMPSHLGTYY
# Summary of the method: as §1
# ELF1 = ELF1 (Homo sapiens, UniProt P32519 1-619)
# Sequence of ELF1 (P32519 whole entry): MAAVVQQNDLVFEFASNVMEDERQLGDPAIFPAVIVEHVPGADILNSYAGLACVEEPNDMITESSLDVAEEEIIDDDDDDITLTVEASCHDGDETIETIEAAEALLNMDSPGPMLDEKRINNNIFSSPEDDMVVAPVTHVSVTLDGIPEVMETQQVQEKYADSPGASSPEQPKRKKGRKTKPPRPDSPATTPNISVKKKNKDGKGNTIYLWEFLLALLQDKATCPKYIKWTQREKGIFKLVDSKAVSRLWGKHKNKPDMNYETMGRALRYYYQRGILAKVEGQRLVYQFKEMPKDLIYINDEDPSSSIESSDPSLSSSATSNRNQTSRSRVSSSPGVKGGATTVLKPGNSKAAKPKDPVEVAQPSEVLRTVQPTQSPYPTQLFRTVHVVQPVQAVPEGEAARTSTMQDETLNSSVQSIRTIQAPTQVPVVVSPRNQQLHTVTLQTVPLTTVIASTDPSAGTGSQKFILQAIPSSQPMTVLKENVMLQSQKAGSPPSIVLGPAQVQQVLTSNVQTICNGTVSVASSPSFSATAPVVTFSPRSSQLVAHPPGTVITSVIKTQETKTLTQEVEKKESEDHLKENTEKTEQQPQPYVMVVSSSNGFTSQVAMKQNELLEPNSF
# Summary of the method: as §1
# EHF = target: T5, EHF (Homo sapiens, UniProt Q9NZC4 1-300)
# T5 sequence: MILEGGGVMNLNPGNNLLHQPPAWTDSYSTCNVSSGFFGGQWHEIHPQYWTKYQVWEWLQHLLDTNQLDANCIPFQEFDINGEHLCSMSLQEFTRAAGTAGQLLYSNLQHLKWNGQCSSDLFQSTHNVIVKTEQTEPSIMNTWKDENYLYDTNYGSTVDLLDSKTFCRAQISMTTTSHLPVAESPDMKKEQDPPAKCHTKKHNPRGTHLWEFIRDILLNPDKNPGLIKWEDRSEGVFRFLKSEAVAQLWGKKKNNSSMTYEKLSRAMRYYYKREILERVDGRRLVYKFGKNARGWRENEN
# Summary of the method: as §1
# SPI1 = SPI1 (Homo sapiens, UniProt P17947 1-270)
# Summary of the method: as §1
# SPIB = SPIB (Homo sapiens, UniProt Q01892 1-262)
# Sequence of SPIB (Q01892 whole entry): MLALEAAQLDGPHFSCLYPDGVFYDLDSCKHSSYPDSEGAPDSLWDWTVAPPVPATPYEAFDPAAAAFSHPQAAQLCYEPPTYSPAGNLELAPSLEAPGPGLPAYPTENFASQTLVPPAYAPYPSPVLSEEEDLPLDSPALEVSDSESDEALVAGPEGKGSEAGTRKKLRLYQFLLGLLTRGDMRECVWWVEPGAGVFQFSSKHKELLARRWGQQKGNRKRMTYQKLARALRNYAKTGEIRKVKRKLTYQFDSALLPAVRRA
# Summary of the method: as §1
# ELK3 = target: T6, ELK3 (Homo sapiens, UniProt P41970 1-407)
# T6 sequence: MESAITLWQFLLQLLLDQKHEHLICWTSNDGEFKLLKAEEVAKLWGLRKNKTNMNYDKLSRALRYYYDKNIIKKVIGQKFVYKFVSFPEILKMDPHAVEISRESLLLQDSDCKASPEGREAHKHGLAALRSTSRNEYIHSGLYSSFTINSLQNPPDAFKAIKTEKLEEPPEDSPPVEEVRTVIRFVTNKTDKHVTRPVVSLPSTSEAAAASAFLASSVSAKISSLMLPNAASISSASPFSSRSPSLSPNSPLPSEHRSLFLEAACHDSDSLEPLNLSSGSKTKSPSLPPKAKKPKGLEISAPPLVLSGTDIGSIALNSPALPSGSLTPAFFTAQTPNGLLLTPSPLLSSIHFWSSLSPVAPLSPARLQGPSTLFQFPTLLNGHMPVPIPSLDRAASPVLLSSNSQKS
# Summary of the method: as §1
sequence,measurement,setting,value
CTGGTT,binding signal,FLI1,"1.36 fold enrichment (6-mer frequency, TF over GST control)"
same,binding signal,ELK1,"1.3 fold enrichment (6-mer frequency, TF over GST control)"
same,binding signal,GABPA,"1.2 fold enrichment (6-mer frequency, TF over GST control)"
same,binding signal,ERG,"1.31 fold enrichment (6-mer frequency, TF over GST control)"
same,binding signal,ELF1,"1.31 fold enrichment (6-mer frequency, TF over GST control)"
same,binding signal,EHF,"1.18 fold enrichment (6-mer frequency, TF over GST control)"
same,binding signal,SPI1,"1.45 fold enrichment (6-mer frequency, TF over GST control)"
same,binding signal,SPIB,"1.24 fold enrichment (6-mer frequency, TF over GST control)"
same,binding signal,ELK3,"1.21 fold enrichment (6-mer frequency, TF over GST control)"
